# This is part of a sample that, as a whole, favours compounds with a hit. Of some 79,000 tested, about 15% had one in any assay. A number with no mark means an inactive call. Active and inactive are the calls of the source. Cut-off read from the data, not from the text of the source: active = growth inhibition above about 70%; inactive = the rest.
# Assays:
# [1] = NCI Yeast Anticancer Drug Screen. Data for the rad50 strain (AID 155);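 note: 0% = growth of vehicle-only cultures of the same strain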; details: S. cerevisiae rad50 strain growth inhibition; at 50.0 µM; stronger effect = higher value
# Procedure, shortened: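 A DNA repair-deficient yeast mutant serves as the test organism; compound-induced growth inhibition is calculated against vehicle-treated cells.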
# [2] = NCI Yeast Anticancer Drug Screen. Data for the mec2-1 strain (AID 157); details: S. cerevisiae mec2-1 strain, at 50.0 µM, stronger effect = higher value
# Procedure, shortened: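 Cells of the genetically defined mec2-1 yeast strain are incubated with test compound. Inhibition of growth is calculated against vehicle-treated controls.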
# [3] = NCI Yeast Anticancer Drug Screen. Data for the sgs1 mgt1 strain (AID 161);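 note: 0% = growth of cultures given vehicle only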; details: S. cerevisiae sgs1 mgt1 strain, at 50.0 µM, stronger effect = higher value
# Procedure, shortened: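 Inhibition of yeast growth, normalised to vehicle-treated controls, is reported for a strain bearing genetic alterations in DNA damage repair.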
# [4] = NCI Yeast Anticancer Drug Screen. Data for the cln2 rad14 strain (AID 165);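 note: 0% = growth equal to vehicle treated cultures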; details: S. cerevisiae cln2 rad14 strain, at 50.0 µM, stronger effect = higher value
# Procedure, shortened: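 The screen exposed genetically defined yeast (cln2 rad14) to test compounds and scored growth inhibition relative to vehicle-treated controls.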
# [5] = NCI Yeast Anticancer Drug Screen. Data for the bub3 strain (AID 167); details: S. cerevisiae bub3 mutant strain, at 50.0 µM, stronger effect = higher value
# Procedure, shortened: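 Inhibition values come from growth of compound-treated mutant yeast normalised to vehicle-treated controls.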
# [6] = NCI Yeast Anticancer Drug Screen. Data for the mlh1 rad18 strain (AID 175); details: S. cerevisiae mlh1 rad18 strain growth inhibition; at 50.0 µM; stronger effect = higher value
# Procedure, shortened: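 Compound-treated yeast growth, normalised to vehicle controls. Strain bears defined DNA repair mutations.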
SMILES,growth inhibition [1] [%],growth inhibition [2] [%],growth inhibition [3] [%],growth inhibition [4],growth inhibition [5] [%],growth inhibition [6] [%]
COC(=O)C(=[N+]=[N-])C(=O)c1ccccc1[N+](=O)[O-],30.5,27.4,15.8,18.5%,6.9,14.5
Cc1nc2c(SCc3ccccc3)ncnc2o1,16.1,-9.5,14.9,22.8%,35.4,19.5
CNc1ncnc2c1c(C(N)=S)cn2C1OC(CO)C(O)C1O (configuration not stated),0.1,-22.7,-13.7,2.2%,0.95,12.5
COC[N+](C)(C)C,-2.55,-6.25,-7.6,2.4%,7.2,10.5
COc1ccc(Cl)cc1C(c1cc(Cl)ccc1OC)C(Cl)(Cl)Cl,-7.35,-1.6,-9.05,-23.6%,-16.6,-13.4
O=C(CCNC(=O)OCc1ccccc1)NC(Cc1ccccc1)C(=O)OCc1ccccc1 (configuration not stated),-0.9,-14.2,4.55,-15.3%,2.4,7.65
CC(C)C1OC2(CCCCC2)OCC1(C)C (configuration not stated),23.2,14.8,8.25,-8.35%,21.1,23.4
Nc1cccc2c1-c1ccc([N+](=O)[O-])cc1C2=O,7.6,18.4,-6.25,5.5%,5.55,4.25
N#C/C(=N/Nc1ccccc1)c1ccccc1,6.5,9.1,-12.1,-11.2%,1.85,-7.95
Cc1ccc2nc(C)cc(NC(=O)c3ccccc3)c2c1,13.6,8.45,8.55,-18.1%,-5.3,24.2
CC(c1ccc(N)cc1)n1cnc2c(Cl)ncnc21 (configuration not stated),-3.75,18.2,4.1,-5.5%,8.85,7.85
O=C(Nc1ccccc1)C1CC2C=CC1C2 (configuration not stated),2.3,-4.3,4,-3.9%,-7.3,1.55
CN(C)CCN1CCc2c([nH]c3ccccc23)C1c1cccnc1 (configuration not stated),-55.6,-24.8,-4.2,6.25%,-18.2,-38.2
COc1cc(C)c(OC)c(C/C=C(\C)CC2=C(CC(C)(C)O)C(=O)[C@]3(C)CCC[C@]3(C)C2)c1,33.6,25.8,13.7,4.35%,16.5,12.4
CN(C)Cc1cc(C(=O)O)ccc1O,10.1,13.1,9.45,-29%,2.85,-0.75
CC1=N/C(=C\c2cccs2)C(=O)O1,26.6,30.5,28.1,20.5%,22.9,28.9
CN(/N=C1\C(=O)Nc2ccccc21)c1ccccc1,4.65,-3.15,13.6,-37.9%,3.85,17.6
CN(C)CC(O)c1ccc(Cl)c2ccccc12 (configuration not stated),3.95,-20.9,-31.9,-30.1%,-8.7,1.75
COc1ccc(CC2OCCC3c4ccccc4NC23)cc1OC (configuration not stated),-3.2,-3.5,0.7,-10.2%,3,-2.05
COc1ccc2nc(NC(=O)C(=O)NNC(=O)c3ccncc3)sc2c1,-24.5,-24,-10.1,21.1%,-22.9,-14.7
O=[N+]([O-])c1cccc(-c2cc3ccccn3c2)c1,28.9,7,13.8,5.6%,-1.95,6.85

SMILES,growth inhibition [1] [%],growth inhibition [2] [%],growth inhibition [3] [%],growth inhibition [4],growth inhibition [5] [%],growth inhibition [6] [%]
Cc1ccc(CO)cc1C,4.75,-8.5,-2.2,-6.55%,-1.35,-0.15
CCOc1ccccc1NC(=O)CC(C(=O)OC)C(=O)C(=O)OC (configuration not stated),-10,5.75,-24.1,20%,-8.9,-9.75
OCCNc1nc(NCCO)c2cn[nH]c2n1,0.5,0.45,-1.15,-12.7%,5.75,0.55
O=C(Nc1ccccc1)N1CCC[C@@H]2CCCC[C@@H]21,3.2,-0.15,0.7,-82.4%,-6.8,-4.45
CC1(C)C2CCC(=O)C1C(OCc1ccccc1)C2 (configuration not stated),-22.1,15.7,-21.1,-0.85%,-11.6,-47.4
COC(=O)/C=C/c1ccc2c(c1)CCC2,-35.5,-30.9,-13.8,14.6%,31.7,-1.35
Cc1nc(Nc2ccccc2C)c2ccsc2n1,41.3,49.5,43.2,75% (active),51.2,48
Nc1nc2ccc3ccccc3c2c(=O)[nH]1,-4.35,2.35,-1.55,-10.1%,-15.6,12.7
C=CCCCCCCCCCCCCCCCCC,-25.9,-24.1,-13.3,10.4%,-16.1,-28
CN(C)c1ccc(/[N+]([O-])=C/c2cccc3ccccc23)cc1,3.05,22.6,15.2,-51.9%,60.3,38.4
Cc1cccc(-c2nc(-c3cnccn3)n(Cc3ccccc3)n2)c1,-67.5,-46.9,-62,-39.6%,-51.1,-61.2
N#Cc1[nH]c(=O)n(-c2ccc(Cl)cc2)c1N,-30.1,-58.6,-19,-11.3%,-12.4,-33
COc1ccc(-n2c(N)c(C#N)c(C#N)c2-c2cccc([N+](=O)[O-])c2)cc1,6,9.75,-62.8,-3.1%,-18.9,-48.5
CCN(CC)c1ccc2c(C)cc(=O)oc2c1,6.35,-10.6,6.35,3.8%,12.9,0.9
Cn1cnc2c(Oc3ccc(Cl)cc3)ncnc21,-7.35,-14.5,5.25,8.85%,-22.7,5.5
COC1=NC2(C)C(C)=C(c3ccccc3)C1(C)c1ccccc12 (configuration not stated),-12.2,-4.4,-14.6,-46.8%,7.25,-3.8
O=C(c1ccccc1)c1nc2c(Cl)ccc(Cl)c2cc1C(Br)Br,37.1,20.8,44,45.2%,38.1,44.1
CC[C@H](/C=C/[C@@H](C)[C@H]1CC[C@H]2[C@@H]3CC[C@@H]4CC(=O)CC[C@]4(C)[C@H]3CC[C@]12C)C(C)C,29.9,-13.8,9.6,1.15%,35.5,34
O=C1C(Cc2ccccc2)CCCC1Cc1ccccc1 (configuration not stated),-5.25,17.3,-8.05,-21.5%,-6.4,3.35
Nc1[nH]c(=S)[nH]c(=O)c1N=Cc1ccc2c(c1)OCO2,13.2,10,61.4,12.7%,16.2,9.7
O=S(=O)(CS(=O)(=O)Nc1ccccc1)Nc1ccccc1,21.1,26.9,21.7,-4.45%,11.3,21.3
